Data on eight molecules can be found in PubChem BioAssay (NCI).

Among the test systems are SR leukemia; RPMI-8226 leukemia; OVCAR-8 ovarian; OVCAR-5 ovarian; OVCAR-4 ovarian; SK-OV-3 ovarian; IGROV1 ovarian; OVCAR-3 ovarian; HS 578T breast; NCI/ADR-RES ovarian; T-47D breast; BT-549 breast; MDA-MB-435 melanoma; SW-620 colon; MCF7 breast; HCT-116 colon; HCC-2998 colon; KM12 colon.
Test in all cases: NCI-60 one-dose screen, 48 h (100 = growth as untreated, 0 = no growth, -100 = all killed)
Conditions in all cases: 10 µM unless noted

Compounds without any hit were thinned out: in the full panel of roughly 83,000, 20% have a hit.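 A percent growth of 40 corresponds to 60% growth inhibition; 0 means no net growth; -100 means all cells died. Active threshold: below 10.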 Values without a mark were called inactive. Activity calls are given as the source filed them.

With `Cc1ccc2c(c1)O/C(=C\c1cccc(OCC(=O)c3ccccc3)c1)C2=O`, the growth with SR leukemia is 44.9%; in the assay on RPMI-8226 leukemia it was 188%; in the assay with OVCAR-8 ovarian it was 91.7%; with OVCAR-5 ovarian, 109%; with OVCAR-4 ovarian it was 104%; in the assay on SK-OV-3 ovarian, 108%. Also, the growth in the assay with IGROV1 ovarian is 95.5%; with OVCAR-3 ovarian, 118%; in the assay on HS 578T breast it was 96.6%; with NCI/ADR-RES ovarian, 101%; with T-47D breast, 87.6%; in the assay with BT-549 breast, 104%. The growth was 96.5% with MDA-MB-435 melanoma; 102% with SW-620 colon; 74.8% with MCF7 breast; 84.4% with HCT-116 colon; 130% with HCC-2998 colon; 85.3% in the assay on KM12 colon.

As to `O=C(NCc1cccc(C(F)(F)F)c1)[C@H](CCC(=O)N1CCN(C2CCCCC2)CC1)N1C(=O)[C@@H](N2C(=O)OC[C@@H]2c2ccccc2)[C@H]1/C(Cl)=C/c1ccccc1`, the growth was -36.3% (active) in the assay on SR leukemia; 14.1% with RPMI-8226 leukemia; 64.3% in the assay with OVCAR-8 ovarian; 87% in the assay with OVCAR-5 ovarian; 51.6% with OVCAR-4 ovarian; 56% in the assay on SK-OV-3 ovarian. The growth with IGROV1 ovarian is 36.8%; in the assay with OVCAR-3 ovarian, 47.6%; in the assay on HS 578T breast, 50%; in the assay with NCI/ADR-RES ovarian it was 35.7%; with T-47D breast it was 61.3%; with BT-549 breast, 60.1%. Besides, the growth with MDA-MB-435 melanoma is 52.1%; with SW-620 colon, 74.9%; in the assay with MCF7 breast, 29.6%; in the assay on HCT-116 colon it was 34.3%; with HCC-2998 colon, 31.9%; with KM12 colon, 34.5%.

For the molecule `CC/C(=C(\c1ccc(O)cc1)c1ccc(OCCN(C)CCN(C)C(=O)CCCCC(=O)c2c(C)[nH]c(/C=C3\N=C(c4ccc[nH]4)C=C3OC)c2C)cc1)c1ccccc1`, the growth in the assay with SR leukemia is 9.77% (active); in the assay on RPMI-8226 leukemia, 63.1%; in the assay on OVCAR-8 ovarian it was 85.4%; in the assay on OVCAR-5 ovarian, 108%; in the assay on OVCAR-4 ovarian, 77.7%; in the assay on SK-OV-3 ovarian it was 123%. The growth is 89.5% in the assay on IGROV1 ovarian; 89.4% in the assay on OVCAR-3 ovarian; 97.8% with HS 578T breast; 97.4% in the assay on NCI/ADR-RES ovarian; 62.4% in the assay on T-47D breast; 91.5% in the assay with BT-549 breast. Besides, the growth in the assay on MDA-MB-435 melanoma was 88%; in the assay on SW-620 colon, 88%; in the assay on MCF7 breast, 41.3%; with HCT-116 colon, 56.3%; in the assay on HCC-2998 colon it was 97%; in the assay with KM12 colon, 68.6%.

Regarding `Nc1c(C(=O)Nc2ccccc2)sc2nc3c(cc12)CN(CCc1ccccc1)CC3`, the growth was 90% in the assay with SR leukemia; 92.2% with RPMI-8226 leukemia; 99.7% in the assay on OVCAR-8 ovarian; 99% with OVCAR-5 ovarian; 86.9% in the assay on OVCAR-4 ovarian; 89.8% in the assay on SK-OV-3 ovarian. In addition, the growth is 96.5% with IGROV1 ovarian; 109% in the assay with OVCAR-3 ovarian; 89.1% with HS 578T breast; 87.3% in the assay on NCI/ADR-RES ovarian; 88.1% in the assay on T-47D breast; 104% in the assay with BT-549 breast. The growth in the assay on MDA-MB-435 melanoma is 102%; with SW-620 colon it was 91.3%; with MCF7 breast, 85.8%; in the assay on HCT-116 colon, 98.3%; with HCC-2998 colon, 99%; with KM12 colon, 98.8%.

In the case of `COc1c2ccccc2c(OC)c2[nH]c(=O)ccc12`, the growth in the assay on SR leukemia was 22.2%; with RPMI-8226 leukemia it was 55.2%; in the assay on OVCAR-8 ovarian, 87%; in the assay on OVCAR-5 ovarian, 75.4%; in the assay on OVCAR-4 ovarian, 60.4%; in the assay with SK-OV-3 ovarian, 92.6%. The growth in the assay with IGROV1 ovarian was 81.5%; with OVCAR-3 ovarian it was 59.2%; in the assay with HS 578T breast, 32.8%; in the assay with NCI/ADR-RES ovarian, 57.6%; with T-47D breast, 67.8%; in the assay with BT-549 breast it was 26.7%. The growth in the assay with MDA-MB-435 melanoma is -67.2% (active); in the assay on SW-620 colon it was 61.7%; in the assay on MCF7 breast it was 42.2%; in the assay with HCT-116 colon it was 57.6%; in the assay on HCC-2998 colon, 81%; in the assay on KM12 colon, 36.2%.

Turning to `CC(=O)Oc1cc2cnc3c4cc(OC(C)=O)c(OC(C)=O)cc4ccc3c2cc1OC(C)=O`, the growth in the assay with SR leukemia was -8.28% (active); in the assay with RPMI-8226 leukemia it was 12.8%; in the assay with OVCAR-8 ovarian, -22.1% (active); with OVCAR-5 ovarian it was 54.6%; in the assay on OVCAR-4 ovarian it was -4.13% (active); in the assay with SK-OV-3 ovarian, 26.9%. Also, the growth was -12.8% (active) in the assay on IGROV1 ovarian; -3.27% (active) in the assay on OVCAR-3 ovarian; 28.1% in the assay on HS 578T breast; 13.3% with NCI/ADR-RES ovarian; 14.7% with T-47D breast; 26.8% with BT-549 breast. For the same molecule, the growth was 23.3% with MDA-MB-435 melanoma; 24.8% in the assay with SW-620 colon; 6.96% (active) with MCF7 breast; 5.17% (active) with HCT-116 colon; 45.7% with HCC-2998 colon; 22.8% in the assay with KM12 colon.

On to `CCCCCCCCCCCCCCCCCCNC(=O)[C@H]1CSC(c2ccc(F)c(OC)c2)N1` (some centres undefined), for which the growth in the assay with SR leukemia is -42.1% (active); in the assay with RPMI-8226 leukemia it was -49.3% (active); with OVCAR-8 ovarian, -28.2% (active); in the assay on OVCAR-5 ovarian, -87.9% (active); with OVCAR-4 ovarian it was -3.83% (active); with SK-OV-3 ovarian, 10.5%. Further, the growth in the assay with IGROV1 ovarian was -6.12% (active); with OVCAR-3 ovarian, -85.6% (active); in the assay on HS 578T breast, -30.7% (active); with NCI/ADR-RES ovarian, -42.6% (active); with T-47D breast, -72.3% (active); in the assay on BT-549 breast it was -75.9% (active). In addition, the growth in the assay on MDA-MB-435 melanoma was -92.7% (active); with SW-620 colon, -74.5% (active); with MCF7 breast, -71.7% (active); with HCT-116 colon, -85.5% (active); with HCC-2998 colon, -91.4% (active); with KM12 colon, -72.3% (active).

Consider `Cc1cc(Nc2nc(N3CCNCC3)nc3ccccc23)n[nH]1`, for which the growth is 92.6% in the assay on SR leukemia; 117% with RPMI-8226 leukemia; 115% in the assay with OVCAR-8 ovarian; 89.6% in the assay with OVCAR-5 ovarian; 96.2% in the assay with OVCAR-4 ovarian; 27% in the assay on SK-OV-3 ovarian. The growth with IGROV1 ovarian is 85.1%; in the assay with OVCAR-3 ovarian, 100%; in the assay with HS 578T breast, 65.2%; in the assay with NCI/ADR-RES ovarian it was 107%; with T-47D breast, 93%; in the assay with BT-549 breast, 88.6%. The growth with MDA-MB-435 melanoma is 73%; in the assay with SW-620 colon, 103%; with MCF7 breast, 87%; in the assay on HCT-116 colon it was 80%; in the assay with HCC-2998 colon it was 92.4%; in the assay on KM12 colon it was 26.7%.
